# Measured values taken from PubChem BioAssay AID2685 (National Center for Advancing Translational Sciences (NCATS), 2010).
# About 2,100 (0.66%) of roughly 320,000 compounds were called active. Not shown: some 53% with an inconclusive outcome. The call rests on the fitted dose curve; in most records, active means well fitted inhibition curve with a large enough effect in the signal ratio, with a control signal flat (not every such curve was filed as active); inconclusive means small, poorly fitted or top-dose-only effect, or effect the other way, or a change in a side signal; inactive means flat fitted curve, though single readings scatter; the % refers to the signal ratio. Many of the other results were omitted from the sample, so actives are more common in it than they were.
# Assay: qHTS Assay for Lipid Storage Modulators in Drosophila S3 Cells;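 on cell number change: cells counted by Cell Tracker Red CMTPX staining in the red channel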; on lipid storage change, negative = inhibition: on the % scale 0 is the no-effect control and ±100 the full control effect
# Settings: BODIPY lipid droplet fluorescence, 18-24 h, cells fed with added oleic acid; cell number change: measured here: cell count max response; series mostly up to 46.1 µM
# Outline: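 Drosophila S3 cells loaded with oleic acid (400 uM, as added) and compounds at several concentrations; lipid droplets imaged by 488-nm laser-scanning cytometry, 500–530 nm intensity and object ratio to cell channel. Percent activity normalized to 20 uM Triacsin C.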
# Potency means the concentration at half of the fitted maximal effect.
SMILES,Potency,cell number change [%],"lipid storage change, negative = inhibition"
CCOc1cc(-c2cc(-c3ccc(C)o3)nc(N)c2C#N)ccc1O,inactive,-0.884,
COc1cc(C2CC(c3cccs3)=NN2C(=O)CCl)ccc1OC(F)F (stereo not given),11.6 µM (active),6.96,
COc1ccc2c(c1OC)C(=O)N1C2SC[C@H]1C(=O)NC1CC1 (stereo not given in full),inactive,-0.291,
O=C(c1ccc(C#CC2(O)CCCCC2)cc1)N1CCOCC1,inactive,5.75,
C=CCNC(=S)/N=c1/ccccn1C,inactive,-1.1,
COc1ccc(CCNC(=O)c2cc3c(=O)n4ccccc4nc3n(CCCN3CCOCC3)c2=N)cc1OC,inactive,3.54,
CCOC(=O)C1CCN(CC(O)COCc2ccc(Cl)cc2)CC1 (stereo not given),18.4 µM (active),16.5,
O=C(O)CCc1ccc(-c2ccc(Br)cc2)n1Cc1ccco1,6.51 µM (active),-8.78,
CC(=O)N(C(C)=O)c1nc(-c2ccccc2)cn1/N=C/c1ccccc1,1.64 µM (active),-51.6,
COc1ccc(N(C(=O)c2snc(C(N)=O)c2N)C(C(=O)NC2CCCC2)c2cc(OC)ccc2OC)c(OC)c1 (stereo not given),inactive,-0.901,
CN1CCN(NC(=O)Nc2ccc(F)cc2)CC1,inactive,17.8,
O=C(O)C1CCCN1S(=O)(=O)c1ccccc1 (stereo not given),inactive,14,
CN(CC(=O)Nc1ccccc1Cl)C(=O)Cn1nnc(-c2ccc(F)cc2)n1,inactive,,
Cc1ccccc1/C=C/c1cc[n+](C)cc1,inactive,,
Cc1cc(N2CCN(S(=O)(=O)Cc3ccccc3)CC2)n2ncnc2n1,inactive,,
Cc1ccsc1C(=O)OCC(=O)NCCNC(=O)COC(=O)c1sccc1C,,12.8,-4.96% [at 0.0737 µM] (inactive)
CCOc1ccccc1C(=O)Nc1ccc2nc3n(c(=O)c2c1)CCCCC3,1.64 µM (active),-27.2,
COc1ccc2cc3cc(C(=O)NCCN4CCN(c5ccccc5F)CC4)oc3nc2c1,inactive,-11.8,
COc1cccc(-c2csc3nc[nH]c(=O)c23)c1,20.6 µM (active),,
CC(=O)Nc1cc2cc(NS(=O)(=O)c3ccc(Cl)cc3)ccc2oc1=O,inactive,9.39,

SMILES,Potency,cell number change [%],"lipid storage change, negative = inhibition"
Cc1cc(=O)n2nc(N3CCCC(C(=O)N4CCN(C)CC4)C3)sc2n1 (stereo not given),inactive,-3.39,
CCC(C)N1CCNCC1 (stereo not given),inactive,2.58,
CC(=O)c1cccc(NC(=O)c2ccc(OC3CSC3)cc2)c1,inactive,14.6,
Cc1ccccc1NC(=O)c1cccc(C(=O)Nc2ccccc2C)n1,8.2 µM (active),-25.7,
NS(=O)(=O)c1ccc(N=Nc2c(O)c(C(=O)O)cc3ccccc23)cc1,inactive,-8.07,
CCOC(=O)C1CCN(Cc2nnc(-c3ccccc3C)o2)CC1,inactive,14.7,
Cc1ccc(C(O)P(=O)(OC2CCCCC2)OC2CCCCC2)cc1 (stereo not given),inactive,22.2,
Cc1cc(C(F)(F)F)n2ncc(C(=O)O)c2n1,14.6 µM (active),,
Cc1nc(NC(=O)COC(=O)CCc2nc3ccccc3s2)c(Cl)cc1Cl,inactive,8.53,
O=C(c1cc(-c2ccc3c(c2)OCO3)on1)N1CCN(c2ccc(F)cc2)CC1,inactive,27.5,
Fc1ccc(CNn2cnnc2SCc2ccc(F)cc2)cc1,inactive,9.34,
COCC(=O)N1CCC(Oc2ccc(C(=O)NCc3cnc(C)cn3)cc2)CC1,inactive,0.0828,
C=CCN(C(=O)c1csnn1)C(C(=O)NC1CCCCC1)c1ccc(F)cc1 (stereo not given),inactive,11.7,
C=Cn1cc[n+](CC(=O)c2ccc(Br)s2)c1,inactive,-18.1,
Cc1ccc(/C=N/NC(=O)c2csc3c2CCCC3)cc1,16.4 µM (active),-23.6,
NC(=O)Cn1nc([N+](=O)[O-])nc1Oc1ccccc1C(=O)N1CCOCC1,14.6 µM (active),-24.1,
CCOC(=O)CS(=O)(=O)c1ccccc1,inactive,1.52,
COc1ccccc1OCCC(=O)Nc1cccc(S(=O)(=O)N2CCCCC2)c1,inactive,9.54,
Cc1ccc(C(C)(C)C)cc1S(=O)(=O)N1CCC(C(=O)N2CCN(c3ccc(O)cc3)CC2)CC1,3.66 µM (active),-13.6,
CS(=O)(=O)N(C(=O)NC(=O)NC12CC3CC(CC(C3)C1)C2)C1CCCCC1,inactive,9.2,

SMILES,Potency,cell number change [%],"lipid storage change, negative = inhibition"
O=C(CS(=O)(=O)c1ccccc1)Nc1nnc(-c2cccs2)o1,inactive,3.1,
CCOC(=O)N1CCN(C(=O)CSc2nc(=O)n3cc(C)ccc3n2)CC1,inactive,,
Cc1cccc(N2CCN(C(=O)COc3ccc4c(c3)CCC4)CC2)c1C,inactive,1.12,
CCNC(=O)CC1SC(=Nc2ccccc2C)N(C)C1=O (stereo not given),inactive,12.4,
O=C(O)CSc1cccc2cccnc12,,8.53,8.73% [at 9.22 µM] (inactive)
O=C(COc1ccc(Cl)cc1Cl)N/N=C/C1CC=CCC1 (stereo not given),1.84 µM (active),-11.9,
CN1C(=S)SC(C)(C)C1NO (stereo not given),inactive,1.23,
N#Cc1ccccc1OCC(=O)Nc1ccc2c(c1)OCCCO2,inactive,0.833,
Cc1nccc2[nH]c(=O)c(C(=O)NC3CCCCC3C)cc12 (stereo not given),inactive,3.44,
CC(=O)C(Sc1nnnn1-c1ccc(O)cc1)c1ccccc1 (stereo not given),inactive,5.67,
COc1cccc(NC(=S)N2CCN(C)CC2)c1,inactive,-7.43,
Cc1cc(NS(=O)(=O)c2ccc(NC(=O)CSc3nc4ncccc4[nH]3)cc2)nc(C)n1,inactive,-9.17,
O=S(=O)(c1ccccc1)c1nnn2c1nc(NC1CCN(Cc3ccccc3)CC1)c1cc(Cl)ccc12,18.4 µM (active),-5.44,
O=C(/C=C/c1cccc([N+](=O)[O-])c1)c1ccco1,4.11 µM (active),-29.8,
Cc1nc2c(C(=O)N3CCOCC3)cnn2c(C)c1Cc1ccc(Cl)cc1,inactive,-21.6,
COc1ccc(CNC(=O)CSc2n[nH]c(N)n2)cc1,inactive,2.63,
O=C(Cn1cncn1)NCc1cccc2ccccc12,inactive,-12.1,
CC1Sc2ccc(S(=O)(=O)NCCc3ccccc3)cc2NC1=O (stereo not given),inactive,-2.36,
